RE007 growth inh: qHTS Assay for Inhibitors of the HIV-1 protein Vpr; AID 651644, 2012; Potency, µM (series often up to 92.2 µM), inactives show at the highest dose activity change, negative = less growth, most hits filed as inhibitors; 0.21% of 360,000 active; S. pombe RE007 Vpr strain, BacTiter-Glo ATP luminescence, 24 h; active means well fitted falling curve with a large enough effect; inconclusive means small, poorly fitted or top-dose-only effect; inactive means no such curve, though single readings can be large or run the other way; further: potency means the concentration at half of the fitted maximal effect; nearly all actives have a fitted effect of over 50% in size
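Fission yeast RE007 carrying one integrated HIV-1 vpr copy, seeded at OD 0.01 in PMG+AL medium with 23 nL pinned compound. Grown 24 h at 30 degrees; viability read by BacTiter-Glo luminescence after 5 min.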
HCMV inh: qHTS Assay for inhibitors of the human cytomegalovirus (HCMV). HFF cells, HCMV-luciferase reporter, 72 h; active compounds read low. activity change, negative = inhibition, % at 57.5 µM. 4.5% of 410,000 active. AID 1259415, 2018; in the data active means activity change below about -60%; inconclusive means no clear call, values can overlap the other calls; inactive means above about -39%
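Human foreskin fibroblasts infected with luciferase-reporter HCMV at MOI 1 PFU/cell, compounds at two doses. Luciferase measured 72 h post infection; normalized to buffer-only basal and Salinomycin (10uM) controls.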
FBPA Giardia inh: qHTS Assay for Inhibitors of Fructose-1,6-bisphosphate Aldolase from Giardia Lamblia. A8B2U2. Potency, µM (highest dose often 59.6 µM), for inactives: top-dose activity, negative = inhibition, actives largely listed as inhibitors. purified Giardia FBPA. 0.71% of 290,000 active; further: potency means the concentration at half of the fitted maximal effect; nearly all actives have a fitted effect of over 55% in size
Target sequence (A8B2U2 whole entry, looked up): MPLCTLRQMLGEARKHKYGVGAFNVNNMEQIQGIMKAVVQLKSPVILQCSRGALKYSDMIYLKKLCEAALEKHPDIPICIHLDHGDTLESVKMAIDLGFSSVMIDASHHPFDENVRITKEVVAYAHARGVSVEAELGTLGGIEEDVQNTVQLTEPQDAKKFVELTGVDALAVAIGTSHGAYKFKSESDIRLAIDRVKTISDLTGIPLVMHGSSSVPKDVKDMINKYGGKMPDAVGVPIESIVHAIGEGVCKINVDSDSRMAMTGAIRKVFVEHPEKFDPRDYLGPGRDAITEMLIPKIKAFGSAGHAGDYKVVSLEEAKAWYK
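40 nM FBPA preincubated 10 min at RT with compound (up to 57.5 uM final), then substrate plus GAPDH/TPI/NAD/arsenate coupling and diaphorase/resazurin added. Fluorescence read after 20 min at RT, 525/598 nm.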
TbPYK inhibitor: qHTS of Trypanosoma Brucei Inhibitors | pyruvate kinase (Trypanosoma brucei), Q57TT1 | TbPYK enzyme, Kinase-Glo Plus ATP luminescence, 45 min | Potency, µM (top dose mostly 76.8 µM), for the others: at the top dose activity, negative = inhibition, actives largely listed as inhibitors | 0.12% of 410,000 active; further: potency means the concentration at half of the fitted maximal effect; nearly all actives have a fitted effect of over 50% in size
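Glycolytic pyruvate kinase of T. brucei was incubated with substrate, test compound and 130 uM ADP for 45 minutes at room temperature. Luminescent Kinase-Glo Plus signal was measured after 10 minutes.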
FMDV inh: High Throughput Screening for Foot and Mouth Disease Virus Antivirals; AID 1159524, 2015; Potency, µM (titrated, usually from 57.9 µM), inactives show at the highest dose activity change, negative = inhibition, most hits filed as inhibitors; 1.2% of 410,000 active; FMDV antiviral cell-based qHTS; calls by dose curve; tested in HEK293T cells; further: read-out not given here; potency means the concentration at half of the fitted maximal effect; nearly all actives have a fitted effect of over 45% in size
Sm TGR inh: qHTS Assay for the Inhibitors of Schistosoma Mansoni Peroxiredoxins; purified TGR, DTNB reduction, TNB absorbance 405 nm; Schistosoma mansoni thioredoxin glutathione reductase (TGR), Q962Y6; 3% of 360,000 active; Potency, µM (top dose mostly 114 µM), without a hit: at the highest dose activity change, negative = inhibition, hits mostly inhibitors; further: potency means the concentration at half of the fitted maximal effect; nearly all actives have a fitted effect of over 60% in size
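Kinetic colorimetric format: TGR-catalysed, NADPH-driven DTNB reduction monitored via TNB absorbance. Enzyme dispensed at 20 nM; compound exposure 15 min at room temperature before reaction start.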
Starred values were filed as active, the others as inactive; [ ] = dose if it differs, or a comment. Hits are enriched below; roughly 7.7% of the tested compounds scored in any of these assays. Unless noted, the call rests on the fitted dose curve; in most records, active means well fitted curve in the direction sought with a large enough effect; inconclusive means small, poorly fitted or top-dose-only effect, or another doubt; inactive means no such curve, though single readings can be large; an effect the other way counts as inactive or inconclusive. On the % scale 0 is the no-effect control and ±100 the full control effect.

For Oc1ccc(F)c2cccnc12 the results were RE007 growth inh 1.1%, HCMV inh -28.3, FBPA Giardia inh inconclusive, TbPYK inhibitor inconclusive, FMDV inh 0.0% and Sm TGR inh 11.5%.
COc1cc2cc(C(=O)Nc3ccc4c(c3)OCCO4)[nH]c2cc1OC was read as RE007 growth inh -2.2%, HCMV inh -68.3*, TbPYK inhibitor -9.1%, FMDV inh inconclusive and Sm TGR inh -5.6%.
For CC(C)C[C@H](NS(=O)(=O)c1ccc(F)cc1F)C(=O)N1CCC[C@H]1C(=O)NCc1ccccc1 the results were HCMV inh -3.0.
Screening Clc1ccc(C(c2ccccc2)c2c[nH]c3ccccc23)s1 (centres undefined) returned HCMV inh -66.6*, TbPYK inhibitor -0.9%, FMDV inh 0.0% and Sm TGR inh -1.1%.
COc1ccc(-c2c/c(=N\c3nc(-c4ccccc4)c(C)s3)c3ccccc3o2)cc1O was read as RE007 growth inh 3.7%, HCMV inh -95.9*, FBPA Giardia inh -2.1%, TbPYK inhibitor -2.0%, FMDV inh inconclusive and Sm TGR inh -8.7%.
COCc1c(C(=O)N2CC3CCC2C3)cnn1-c1nccc(-c2ccccc2OC)n1 (centres undefined) was read as FMDV inh 31.2%.
`CCC1CN(CCC(=O)N2CCN(c3ncccn3)CC2)Cc2cc(OC)ccc2O1` (centres undefined) gave FMDV inh -19.1%.
For O=c1c2cc(NC(=S)NC3CCCC3)ccc2nc2n1CCCCC2 the results were RE007 growth inh 0.9%, HCMV inh inconclusive, FBPA Giardia inh -1.2%, TbPYK inhibitor 6.4%, FMDV inh 10.5% and Sm TGR inh inconclusive.
For O=c1c2cccnc2n(Cc2ccccc2F)c(=O)n1Cc1ccccc1Cl the results were HCMV inh 9.9, TbPYK inhibitor -2.0%, FMDV inh 0.7% and Sm TGR inh -4.5%.
For CCCCNc1ncnc2sc3c(c12)CCN(CCC)C3 the results were RE007 growth inh -16.9%, HCMV inh -62.0*, FBPA Giardia inh 1.8%, TbPYK inhibitor 0.5%, FMDV inh -25.4% and Sm TGR inh 4.4%.
COc1cc(NC(=O)c2nc(-c3ccncc3)no2)cc(OC)c1OC was read as HCMV inh 3.3, TbPYK inhibitor -6.8%, FMDV inh -14.4% and Sm TGR inh -7.7%.
Screening CCOC(=O)C1=CCN(S(=O)(=O)c2ccc(Cl)cc2)C1c1cccc(Br)c1 (centres undefined) returned HCMV inh -29.5.
`Cc1ccc(S(=O)(=O)N2C[C@H]3C(=O)C[C@@H](c4ccccc4)N(S(=O)(=O)c4ccc(C)cc4)[C@H]3C[C@H]2c2ccc(Cl)cc2)cc1` gave RE007 growth inh 6.6%, HCMV inh -85.2*, TbPYK inhibitor 7.0% and FMDV inh -25.4%.
For CCCc1cc(=O)[nH]c(Nc2cc(Cl)cc(Cl)c2)n1 the results were HCMV inh -105.7*, TbPYK inhibitor 3.3%, FMDV inh inconclusive and Sm TGR inh 11.1%.
COc1ccc2c(c1)OC(C)CN(CCNC(=O)c1ccc(-n3cccn3)cc1)C2 (centres undefined) was read as FMDV inh 0.4%.
`C=CC[n+]1c(-c2ccc(C)cc2)csc1Nc1ccc(NC(C)=O)cc1` gave RE007 growth inh 11.2%, HCMV inh -88.5*, FBPA Giardia inh -22.2%, TbPYK inhibitor -1.0%, FMDV inh inconclusive and Sm TGR inh 0.2%.
For CN1/C(=C\C(=O)c2cccnc2)C(C)(C)c2ccccc21 the results were RE007 growth inh 9.2%, HCMV inh -1.8, FBPA Giardia inh -5.4%, TbPYK inhibitor -3.3%, FMDV inh 18.1% and Sm TGR inh -6.0%.
Screening Cc1ccc(S(=O)(=O)N2[C@H](c3ccc(Cl)cc3)CC(=O)[C@@H]3CN(S(=O)(=O)c4ccccc4C)[C@H](c4ccc(Cl)cc4)C[C@@H]32)cc1 returned RE007 growth inh 10.2%, HCMV inh -89.0*, TbPYK inhibitor -2.6% and FMDV inh -24.5%.
`CC(=O)Nc1ccc(Nc2cc(C)nc3c(-c4ccccc4)cnn23)cc1` gave RE007 growth inh 8.3%, HCMV inh -91.7*, FBPA Giardia inh 0.7%, TbPYK inhibitor 0.8%, FMDV inh inconclusive and Sm TGR inh -0.4%.
O=C(CSc1nnc(-c2n[nH]c3ccccc23)n1-c1ccccc1)Nc1cccc(Cl)c1 was read as RE007 growth inh -19.2%, HCMV inh -73.1*, FBPA Giardia inh -0.2%, TbPYK inhibitor 3.2%, FMDV inh -28.1% and Sm TGR inh 8.5%.
For COc1ccc(-c2noc(N3CCC(C(=O)N4CCN(c5ccccn5)CC4)CC3)n2)cc1 the results were RE007 growth inh 21.8%, HCMV inh -82.7*, FBPA Giardia inh -0.1%, TbPYK inhibitor -1.6%, FMDV inh 12.6µM* and Sm TGR inh 15.1%.
Cc1cccnc1N(C(=O)Nc1ccccc1)C1=NCC(C)(C)S1 was read as RE007 growth inh -18.1%, HCMV inh 1.6, FBPA Giardia inh 3.3%, TbPYK inhibitor -0.2%, FMDV inh 11.1% and Sm TGR inh 5.7%.
For Cc1ccc(Nc2nc3ccccc3[nH]2)nc1 the results were RE007 growth inh 22.2%, HCMV inh -76.6*, FBPA Giardia inh 5.4%, TbPYK inhibitor 0.8%, FMDV inh inconclusive and Sm TGR inh 5.4%.
Screening Cc1cccc(N2C(=O)C(Cl)=C(N3CCOCC3)C2=O)c1 returned RE007 growth inh 5.9%, HCMV inh 26.5, FBPA Giardia inh -6.5%, TbPYK inhibitor -14.1%, FMDV inh 8.9% and Sm TGR inh 39.8µM*.
`O=C(c1cccs1)N1CCCN(c2ncnc3scc(-c4ccccc4)c23)CC1` gave RE007 growth inh -2.0%, HCMV inh -28.2, FBPA Giardia inh 5.9%, TbPYK inhibitor 9.7%, FMDV inh inconclusive and Sm TGR inh 5.2%.
Screening CC(=O)Nc1ccc(N2C(=O)CC(N3CC(C)OC(C)C3)C2=O)cc1 (centres undefined) returned RE007 growth inh 1.8%, HCMV inh -2.3, FBPA Giardia inh -1.6%, TbPYK inhibitor 3.5%, FMDV inh -3.6% and Sm TGR inh 22.4µM*.
Screening CCCN1C(=O)C(O)(CC(=O)c2ccc(C(C)C)cc2)c2ccccc21 (centres undefined) returned HCMV inh -31.0, TbPYK inhibitor -0.8%, FMDV inh -27.8% and Sm TGR inh 5.4%.
